We go through eight compounds from PubChem BioAssay (EPA / NIEHS).

In general, AC50 refers to the midpoint of the concentration-response curve, whichever way the signal moves.

“And” between values parts separate entries of the source, which are not always exact repeats. Identical values can stand only once. Results filed as inconclusive are left out. The source holds several records for some structures; these can differ, active in one and inactive in another. The source made the active and inactive calls. Rule for the calls, unless noted: active = hit-call score of the fitted dose curve at least 0.9, where 1 is the maximum; inactive = score below 0.9.

Assay [1] is described as follows: ATG_NFI_CIS: Attagene CIS-FACTORIAL HepG2 Assay for human Nuclear Factor I (NFI) (AID 2282989). Particulars: HepG2 cis-regulatory reporter, NFI response element transcription; actives raise or lower the signal. The gist of the method:
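Read-out: reporter mRNA via RT-PCR plus capillary electrophoresis with fluorescence detection. Transiently transfected HepG2 (endogenous TF activity on cis promoters), 24 h compound exposure; gain or loss of signal fitted against DMSO.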

The target in assay [2] is Myc proto-oncogene protein (Homo sapiens) (UniProt P01106). As to the kind of experiment: ATG_Myc_CIS: Attagene CIS-FACTORIAL HepG2 Assay for human Myelocytomatosis (Myc) Proto-Oncogene Transcription Factor (AID 2282990). Particulars: HepG2, Attagene cis-reporter transcription factor activity; actives raise or lower the signal. The method in brief:
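Transiently transfected HepG2 cells bearing cis-promoter reporter units for endogenous transcription factors; 24 h exposure. Reporter mRNA measured by RT-PCR, 6-FAM primer extension, HpaI cut and capillary electrophoresis; bidirectional fit relative to DMSO.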

Assay [3] is described as follows: ATG_Oct_MLP_CIS: Attagene CIS-FACTORIAL HepG2 Assay for human Octamer-Binding Transcription Factor (Oct) (AID 2282993). The note with it: HepG2 Attagene cis-factorial Oct reporter, mRNA; actives raise or lower the signal. The gist of the method:
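Read-out: reporter mRNA via RT-PCR plus capillary electrophoresis of 6-FAM-labelled fragments. Transiently transfected HepG2, 24 h exposure, endogenous TF activity on cis elements. Gain or loss of signal fitted relative to DMSO.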

For assay [4], the target named is human Peroxisome Proliferator-activated Receptor alpha (PPARa), PPARA (gene 5465) (UniProt Q07869). As to the kind of experiment: ATG_PPARa_TRANS: Attagene TRANS-FACTORIAL HepG2 Assay for human Peroxisome Proliferator-activated Receptor alpha (PPARa) (AID 2283001; active = hit-call score of the fitted dose curve at least 0.9, where 1 is the maximum). The method in brief: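 Measures transcriptional activity of an exogenous chimeric PPARa-Gal4 protein in transiently transfected HepG2 cells after 24 h dosing. Reporter mRNA quantified via RT-PCR and capillary electrophoresis; DMSO served as negative control.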

Assay [5] concerns the target Retinoic acid receptor alpha (Homo sapiens) (UniProt P10276). As to the kind of experiment: ATG_RARa_TRANS: Attagene TRANS-FACTORIAL HepG2 Assay for human Retinoic Acid Receptor alpha (RARa) (AID 2283005; active = hit-call score of the fitted dose curve at least 0.9, where 1 is the maximum). The method in brief:
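HepG2 transiently transfected with multiplex GAL4-UAS reporter units including a human RARa–GAL4 chimera; 24 h compound exposure. Reporter mRNA quantified by RT-PCR, 6-FAM labeling and capillary electrophoresis; gain of signal versus DMSO.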

Assay [6] deals with Peroxisome proliferator-activated receptor gamma (Homo sapiens) (UniProt P37231). As to the kind of experiment: ATG_PPARg_TRANS: Attagene TRANS-FACTORIAL HepG2 Assay for human Peroxisome Proliferator-activated Receptor-gamma (PPARg) (AID 2283007; active = hit-call score of the fitted dose curve at least 0.9, where 1 is the maximum). The method in brief:
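Endpoint reflects upward reporter mRNA change versus DMSO controls. Setup: transiently transfected HepG2, GAL4-UAS reporters driven by chimeric NR-Gal4, 24 h incubation, RT-PCR with capillary electrophoresis read-out.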

Assay [7] deals with Nuclear receptor subfamily 1 group I member 2 (Homo sapiens) (UniProt O75469). As to the kind of experiment: ATG_PXR_TRANS: Attagene TRANS-FACTORIAL HepG2 Assay for human Pregnane X Receptor (PXR) (AID 2283008; active = hit-call score of the fitted dose curve at least 0.9, where 1 is the maximum). The method in brief:
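HepG2 cells transiently transfected with GAL4-UAS reporter units and PXR-Gal4 chimera, exposed 24 h. Reporter mRNA quantified by RT-PCR, fluorescent labelling, HpaI digestion and capillary electrophoresis; gain of signal vs DMSO.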

In assay [8] the target is human Retinoic Acid Receptor gamma (RARg), RARG (gene 5916) (UniProt P13631). As to the kind of experiment: ATG_RARg_TRANS: Attagene TRANS-FACTORIAL HepG2 Assay for human Retinoic Acid Receptor gamma (RARg) (AID 2283009; active = hit-call score of the fitted dose curve at least 0.9, where 1 is the maximum). The method in brief: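 HepG2, RARg-GAL4 TRANS system, 24 h exposure; reporter mRNA by RT-PCR + CE fluorescence; increase over DMSO.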
The target of assay [9] is human RAR-related Orphan Receptor beta (RORb), RORB (gene 6096) (UniProt Q92753). As to the kind of experiment: ATG_RORb_TRANS: Attagene TRANS-FACTORIAL HepG2 Assay for human RAR-related Orphan Receptor beta (RORb) (AID 2283010; active = hit-call score of the fitted dose curve at least 0.9, where 1 is the maximum). The gist of the method: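 In this TRANS-format test, human HepG2 cells express chimeric NR-Gal4 fusion proteins driving GAL4-UAS reporters. After 24 h dosing, reporter transcripts are measured by fluorescent RT-PCR/capillary electrophoresis, with DMSO as negative control.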

The nature of assay [10]: ATG_NF_kB_CIS: Attagene CIS-FACTORIAL HepG2 Assay for human Nuclear Factor Kappa B (NF-kB) (AID 2282991). The note with it: HepG2 Attagene cis-factorial NF-kB reporter mRNA; actives raise or lower the signal. The gist of the method: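 Endpoint from a 52-component multiplexed HepG2 reporter panel: cis-regulated transcription units transiently transfected, 24 h dosing, reporter mRNA quantified by RT-PCR and capillary electrophoresis, scored as increase or decrease against DMSO.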

Assay [11] can be described thus: ATG_NRF2_ARE_CIS: Attagene CIS-FACTORIAL HepG2 Assay for human Nuclear Factor Erythroid 2 Related Factor 2 (NFR2) response to Antioxidant Response Elements (ARE) (AID 2282992).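 For AC50: reporter mRNA level measured by RT-PCR and capillary electrophoresis fluorescence.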 The note with it: HepG2 Attagene ARE/NRF2 reporter, transcription factor activity; actives raise or lower the signal. The method in brief:
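HepG2 cells transiently transfected with multiplexed cis-element reporter constructs, 24 h after chemical dosing; reporter mRNA quantified by RT-PCR, fluorescent primer extension, HpaI digestion and capillary electrophoresis. Bidirectional fit relative to DMSO.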

In assay [12] the target is Cellular tumor antigen p53 (Homo sapiens) (UniProt P04637). As to the kind of experiment: ATG_p53_CIS: Attagene CIS-FACTORIAL HepG2 Assay for human p53 Transcription Factor (AID 2282994). Particulars: HepG2 p53 cis-element reporter, Attagene mRNA; actives raise or lower the signal. The gist of the method: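 HepG2 cells transiently transfected with cis-regulated multiple reporter transcription units, dosed 24 h. Reporter mRNA measured by RT-PCR, 6-FAM primer extension, HpaI digestion and capillary electrophoresis; bidirectional fit relative to DMSO.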

The nature of assay [13]: BSK_3C_TissueFactor: BioMAP Diversity Plus: 3C Assay for Tissue Factor Biomarker Activity (AID 2282997). The note with it: BioMAP 3C HUVEC, tissue factor biomarker readout; actives raise or lower the signal. The method in brief:
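Human vascular primary cells (umbilical vein endothelium) received test chemical; Tissue Factor was determined by ELISA at 24 h, and both gain and loss of signal versus DMSO were fitted.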

A short description of assay [14]: BSK_3C_uPAR: BioMAP Diversity Plus: 3C Assay for Urokinase-type plasminogen activator receptor (uPAR) Biomarker Activity (AID 2282998). The note with it: BioMAP 3C HUVEC, uPAR biomarker ELISA; actives raise or lower the signal. The method in brief:
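HUVEC primary cells; 24 h post-dose; uPAR by ELISA; gain or loss of signal fitted bidirectionally vs DMSO baseline.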
A general note: ELISA stands for enzyme-linked immunosorbent assay.

Assay [15] in a line: BSK_3C_VCAM1: BioMAP Diversity Plus: 3C Assay for Vascular cell adhesion molecule 1 (VCAM1) Biomarker Activity (AID 2282999). The note with it: BioMAP 3C HUVEC, VCAM1 ELISA, cytokine-stimulated; actives raise or lower the signal. The method in brief: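 Human umbilical vein endothelial cells (3C system), biomarker read by ELISA 24 h after dosing; bidirectional fit against DMSO baseline. Cytotoxicity tracked by SRB total-protein staining in parallel cultures at biomarker time.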

A short description of assay [16]: BSK_4H_Eotaxin3: BioMAP Diversity Plus: 4H Assay for Eotaxin 3 Biomarker Activity (AID 2283000).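 For outcome: CCL26 protein level quantified by ELISA in parallel with SRB cytotoxicity check.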 Particulars: primary human endothelial cells (HUVEC); actives raise or lower the signal. The method in brief:
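Readout is Eotaxin-3 (CCL26) level by ELISA in primary human umbilical vein endothelial cells harvested 24 h after chemical exposure; activity fitted in both directions against DMSO control.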

Assay [17] deals with human Peroxisome Proliferator-activated Receptor delta (PPARd), PPARD (gene 5467) (UniProt Q03181). As to the kind of experiment: ATG_PPARd_TRANS: Attagene TRANS-FACTORIAL HepG2 Assay for human Peroxisome Proliferator-activated Receptor delta (PPARd) (AID 2283002; active = hit-call score of the fitted dose curve at least 0.9, where 1 is the maximum). The method in brief:
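HepG2 cells transiently transfected with GAL4-UAS multiplexed reporter units driven by exogenous chimeric NR-GAL4 proteins; 24 h compound exposure. Reporter mRNA measured by RT-PCR, 6-FAM primer extension, HpaI digestion and capillary electrophoresis; gain of signal fitted relative to DMSO.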

Read-out in assay [18]: Intercellular Adhesion Molecule 1 (ICAM1), ICAM1 (gene 3383)
As to the kind of experiment: BSK_3C_ICAM1: BioMAP Diversity Plus: 3C Assay for Intercellular Adhesion Molecule 1 (ICAM1) Biomarker Activity (AID 2283003). The note with it: primary human endothelial cells (HUVEC); actives raise or lower the signal. The gist of the method: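 Human vascular endothelial primary cells, 3C conditions, 24 h treatment. ICAM-1 by ELISA.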

Assay [19] in a line: BSK_3C_Proliferation: Cell Proliferation Assessment in the BioMAP Diversity Plus: 3C Assay (AID 2283006).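 For AC50: potency may reflect either rise or fall in cell number versus DMSO.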 The note with it: primary human endothelial cells (HUVEC). The gist of the method:
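Proliferation of human vascular endothelial primary cells after 48 h dosing, quantified as SRB-stained protein at 560 nm relative to DMSO.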

The target of assay [20] is human Retinoic Acid Receptor beta (RARb), RARB (gene 5915) (UniProt P10826). As to the kind of experiment: ATG_RARb_TRANS: Attagene TRANS-FACTORIAL HepG2 Assay for human Retinoic Acid Receptor beta (AID 2283004; active = hit-call score of the fitted dose curve at least 0.9, where 1 is the maximum). The method in brief: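 Readout is reporter mRNA induction: RNA reverse-transcribed, PCR-amplified, FAM-labelled, HpaI-cut and resolved by capillary electrophoresis. Transiently transfected HepG2 cells carrying exogenous NR–Gal4 chimeras were dosed for 24 h; activity fitted upward relative to DMSO.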
Chain of human Retinoic Acid Receptor beta (RARb), RARB (gene 5915) (P10826 whole entry, looked up, the tested form may be a part): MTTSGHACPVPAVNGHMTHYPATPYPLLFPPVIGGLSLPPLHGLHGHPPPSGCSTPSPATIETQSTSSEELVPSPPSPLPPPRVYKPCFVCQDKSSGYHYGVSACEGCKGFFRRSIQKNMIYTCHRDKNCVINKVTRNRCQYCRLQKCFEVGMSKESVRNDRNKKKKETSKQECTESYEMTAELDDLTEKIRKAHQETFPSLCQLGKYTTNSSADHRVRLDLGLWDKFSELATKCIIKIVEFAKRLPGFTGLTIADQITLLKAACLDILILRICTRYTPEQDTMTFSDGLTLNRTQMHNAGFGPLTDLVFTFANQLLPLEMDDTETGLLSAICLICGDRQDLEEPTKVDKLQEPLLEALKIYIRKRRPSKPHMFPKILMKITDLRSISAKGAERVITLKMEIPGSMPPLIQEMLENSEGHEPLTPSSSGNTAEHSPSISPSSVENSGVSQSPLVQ

Chain of Nuclear receptor subfamily 1 group I member 2 (Homo sapiens) (O75469 whole entry, looked up, the tested form may be a part): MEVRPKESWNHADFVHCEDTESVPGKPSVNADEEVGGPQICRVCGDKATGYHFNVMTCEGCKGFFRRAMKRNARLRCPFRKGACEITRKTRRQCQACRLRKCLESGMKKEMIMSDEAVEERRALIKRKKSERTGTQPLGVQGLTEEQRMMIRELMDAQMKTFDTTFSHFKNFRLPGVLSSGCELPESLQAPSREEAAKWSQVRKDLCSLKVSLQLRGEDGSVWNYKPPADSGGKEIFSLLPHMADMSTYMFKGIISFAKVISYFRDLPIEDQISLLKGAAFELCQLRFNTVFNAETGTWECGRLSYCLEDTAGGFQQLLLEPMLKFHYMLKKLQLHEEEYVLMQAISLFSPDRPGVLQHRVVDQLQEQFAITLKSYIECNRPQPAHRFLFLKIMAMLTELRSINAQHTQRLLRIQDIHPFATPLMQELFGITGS
Chain of human RAR-related Orphan Receptor beta (RORb), RORB (gene 6096) (Q92753 whole entry, looked up, the tested form may be a part): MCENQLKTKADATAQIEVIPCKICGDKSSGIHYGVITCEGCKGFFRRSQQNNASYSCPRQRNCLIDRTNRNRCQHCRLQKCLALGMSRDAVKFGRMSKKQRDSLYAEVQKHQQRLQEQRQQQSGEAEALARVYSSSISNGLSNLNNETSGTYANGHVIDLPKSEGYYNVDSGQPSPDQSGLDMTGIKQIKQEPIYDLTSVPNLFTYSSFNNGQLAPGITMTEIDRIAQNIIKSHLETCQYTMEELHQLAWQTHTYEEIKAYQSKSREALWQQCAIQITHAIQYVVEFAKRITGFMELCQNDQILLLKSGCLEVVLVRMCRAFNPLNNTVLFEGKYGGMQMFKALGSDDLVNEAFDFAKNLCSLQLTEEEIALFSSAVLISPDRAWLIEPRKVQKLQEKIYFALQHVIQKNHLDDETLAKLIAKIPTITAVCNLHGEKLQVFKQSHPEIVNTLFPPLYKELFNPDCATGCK
Chain of human Peroxisome Proliferator-activated Receptor alpha (PPARa), PPARA (gene 5465) (Q07869 whole entry, looked up, the tested form may be a part): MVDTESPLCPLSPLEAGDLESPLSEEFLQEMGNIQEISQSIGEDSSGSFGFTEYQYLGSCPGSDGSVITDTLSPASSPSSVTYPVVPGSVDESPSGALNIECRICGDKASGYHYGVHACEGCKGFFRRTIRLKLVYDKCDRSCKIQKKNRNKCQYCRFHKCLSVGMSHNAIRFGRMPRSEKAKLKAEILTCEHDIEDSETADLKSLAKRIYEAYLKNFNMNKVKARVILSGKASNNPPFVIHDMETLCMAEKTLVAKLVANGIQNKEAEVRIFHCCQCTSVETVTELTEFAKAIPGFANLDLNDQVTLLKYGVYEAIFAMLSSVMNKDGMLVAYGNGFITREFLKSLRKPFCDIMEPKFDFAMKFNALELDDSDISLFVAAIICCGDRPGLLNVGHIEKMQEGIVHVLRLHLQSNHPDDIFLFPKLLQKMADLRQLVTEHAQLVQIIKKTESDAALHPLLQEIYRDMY
Chain of Myc proto-oncogene protein (Homo sapiens) (P01106 whole entry, looked up): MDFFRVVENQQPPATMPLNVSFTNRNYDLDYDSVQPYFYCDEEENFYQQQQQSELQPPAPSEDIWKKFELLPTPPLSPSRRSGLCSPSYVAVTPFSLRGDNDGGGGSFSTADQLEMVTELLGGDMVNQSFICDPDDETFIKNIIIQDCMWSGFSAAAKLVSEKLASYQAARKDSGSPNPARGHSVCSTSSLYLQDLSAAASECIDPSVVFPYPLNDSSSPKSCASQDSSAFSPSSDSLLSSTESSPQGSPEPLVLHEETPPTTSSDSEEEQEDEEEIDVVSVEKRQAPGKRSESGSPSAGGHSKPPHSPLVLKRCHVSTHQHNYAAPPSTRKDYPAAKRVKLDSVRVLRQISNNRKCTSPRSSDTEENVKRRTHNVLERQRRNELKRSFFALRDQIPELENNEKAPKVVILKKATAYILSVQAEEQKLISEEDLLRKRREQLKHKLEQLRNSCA
Chain of Retinoic acid receptor alpha (Homo sapiens) (P10276 whole entry, looked up, the tested form may be a part): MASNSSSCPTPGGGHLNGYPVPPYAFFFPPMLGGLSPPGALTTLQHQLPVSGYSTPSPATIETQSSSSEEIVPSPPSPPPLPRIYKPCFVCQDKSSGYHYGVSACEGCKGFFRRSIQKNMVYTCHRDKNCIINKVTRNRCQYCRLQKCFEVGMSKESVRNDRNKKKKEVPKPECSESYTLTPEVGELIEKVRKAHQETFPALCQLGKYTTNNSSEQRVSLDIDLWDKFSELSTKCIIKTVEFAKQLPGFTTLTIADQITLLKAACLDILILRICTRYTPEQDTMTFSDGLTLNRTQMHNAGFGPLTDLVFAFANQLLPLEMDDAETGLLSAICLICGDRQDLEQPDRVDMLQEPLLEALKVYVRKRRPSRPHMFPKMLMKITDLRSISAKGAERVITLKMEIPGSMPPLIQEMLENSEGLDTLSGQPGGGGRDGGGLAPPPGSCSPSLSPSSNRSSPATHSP
Chain of Cellular tumor antigen p53 (Homo sapiens) (P04637 whole entry, looked up): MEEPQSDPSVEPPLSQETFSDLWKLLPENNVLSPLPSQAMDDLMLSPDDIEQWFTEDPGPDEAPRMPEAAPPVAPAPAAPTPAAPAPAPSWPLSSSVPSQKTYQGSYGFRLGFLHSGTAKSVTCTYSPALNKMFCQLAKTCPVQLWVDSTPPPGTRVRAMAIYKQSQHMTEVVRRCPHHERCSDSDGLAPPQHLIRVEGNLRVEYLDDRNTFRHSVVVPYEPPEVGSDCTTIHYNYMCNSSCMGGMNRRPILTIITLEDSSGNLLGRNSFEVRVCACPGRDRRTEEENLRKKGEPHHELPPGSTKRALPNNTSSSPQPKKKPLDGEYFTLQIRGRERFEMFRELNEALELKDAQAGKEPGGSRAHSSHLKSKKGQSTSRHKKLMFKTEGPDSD
Chain of Peroxisome proliferator-activated receptor gamma (Homo sapiens) (P37231 whole entry, looked up, the tested form may be a part): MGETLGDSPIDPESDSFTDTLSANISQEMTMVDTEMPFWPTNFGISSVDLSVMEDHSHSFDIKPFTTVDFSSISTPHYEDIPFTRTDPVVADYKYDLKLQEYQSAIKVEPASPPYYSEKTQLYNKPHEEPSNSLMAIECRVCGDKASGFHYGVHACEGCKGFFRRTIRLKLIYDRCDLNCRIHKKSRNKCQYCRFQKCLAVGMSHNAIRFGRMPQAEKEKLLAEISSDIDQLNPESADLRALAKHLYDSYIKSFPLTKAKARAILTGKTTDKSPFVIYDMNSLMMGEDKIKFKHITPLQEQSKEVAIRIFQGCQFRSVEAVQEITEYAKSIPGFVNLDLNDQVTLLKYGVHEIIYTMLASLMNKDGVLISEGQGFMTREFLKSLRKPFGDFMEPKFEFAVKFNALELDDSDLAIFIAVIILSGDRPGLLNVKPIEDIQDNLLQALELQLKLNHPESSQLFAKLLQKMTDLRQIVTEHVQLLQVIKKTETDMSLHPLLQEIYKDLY
Chain of human Peroxisome Proliferator-activated Receptor delta (PPARd), PPARD (gene 5467) (Q03181 whole entry, looked up, the tested form may be a part): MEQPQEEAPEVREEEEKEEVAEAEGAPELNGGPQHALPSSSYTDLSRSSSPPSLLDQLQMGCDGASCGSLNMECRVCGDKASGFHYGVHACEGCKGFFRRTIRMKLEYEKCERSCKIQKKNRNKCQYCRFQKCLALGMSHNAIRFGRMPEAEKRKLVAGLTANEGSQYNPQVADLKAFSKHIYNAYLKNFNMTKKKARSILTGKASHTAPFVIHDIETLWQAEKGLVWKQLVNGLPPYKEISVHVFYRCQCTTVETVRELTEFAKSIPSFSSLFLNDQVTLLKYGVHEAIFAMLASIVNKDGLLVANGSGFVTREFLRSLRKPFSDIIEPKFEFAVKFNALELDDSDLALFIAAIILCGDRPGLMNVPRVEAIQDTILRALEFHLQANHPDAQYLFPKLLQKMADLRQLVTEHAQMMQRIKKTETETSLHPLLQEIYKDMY
Chain of human Retinoic Acid Receptor gamma (RARg), RARG (gene 5916) (P13631 whole entry, looked up, the tested form may be a part): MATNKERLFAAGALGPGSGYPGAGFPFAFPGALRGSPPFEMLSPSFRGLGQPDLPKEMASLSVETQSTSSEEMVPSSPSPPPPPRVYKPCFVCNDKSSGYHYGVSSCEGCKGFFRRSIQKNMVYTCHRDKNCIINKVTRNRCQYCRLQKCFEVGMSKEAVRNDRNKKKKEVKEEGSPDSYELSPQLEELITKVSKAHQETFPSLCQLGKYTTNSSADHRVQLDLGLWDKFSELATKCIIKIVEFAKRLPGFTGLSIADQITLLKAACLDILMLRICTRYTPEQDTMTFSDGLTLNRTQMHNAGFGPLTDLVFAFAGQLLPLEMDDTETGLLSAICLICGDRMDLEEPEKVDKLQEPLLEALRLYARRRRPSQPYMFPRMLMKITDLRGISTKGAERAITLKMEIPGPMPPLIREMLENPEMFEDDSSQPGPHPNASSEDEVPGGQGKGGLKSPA

As to `Oc1c(Cl)ccc(Cl)c1Cl`, the result in [1], in assay [2], in [3], in assay [4], in assay [5] and in [7] was inactive. Moreover, the result in assay [8] and in assay [9] was inactive. Further, the AC50 in assay [6] was 19.5 µM (active).

On to `C=CC(=O)OCCC(F)(F)C(F)(F)C(F)(F)C(F)(F)C(F)(F)C(F)(F)C(F)(F)C(F)(F)F`, for which the compound was classed as inactive in assay [2], in assay [10], in assay [3], in [12], in assay [13] and in assay [14]. The result in assay [15], in assay [16], in assay [4], in [17], in [18] and in assay [19] was inactive. Besides, the call in assay [6], in assay [7] and in [9] was inactive. Also, in assay [11], the AC50 was 22.1 µM (active).

For the compound `O=C(O)CCC(F)(F)C(F)(F)C(F)(F)C(F)(F)C(F)(F)C(F)(F)F`, the compound was called inactive in assay [2], in assay [10], in [3], in [12], in [13] and in [14]. Besides, the outcome in [15], in assay [16], in assay [4], in [17], in [18] and in [19] was inactive. For the same compound, the result in [7] and in assay [9] was inactive. Further, the AC50 in [11] is 68.4 µM (active); in assay [6] it was 73.4 µM (active).

In the case of `CCC(C)c1nccnc1OC` (stereo not drawn), the call in assay [1], in assay [2], in assay [3], in assay [12], in assay [4] and in assay [20] was inactive. For the same compound, the compound was called inactive in assay [5] and in [6].

Turning to `COc1ccc(C#N)cc1`, the compound was classed as inactive in assay [1], in [10], in [11], in assay [3], in [12] and in [4]. In addition, the outcome in [6], in assay [7], in [8] and in assay [9] was inactive.

As for `O=C1OC2(c3ccccc31)c1cc(I)c(O)c(I)c1Oc1c2cc(I)c(O)c1I`, the compound was classed as inactive in assay [1], in assay [11], in assay [3], in [12], in assay [4] and in assay [17]. Moreover, the outcome in assay [19], in assay [7] and in assay [9] was inactive. Also, the AC50 in assay [13] is 12 µM (active); in assay [14] it was 5.04 µM (active); in [15] it was 12 µM (active); in [16] it was 8.42 µM (active); in assay [18], 12 µM (active); in assay [7], 5.08 µM (active) and 15.4 µM (active).

For the compound `NC(=NCCCCCCN=C(N)/N=C(\N)Nc1ccc(Cl)cc1)/N=C(\N)Nc1ccc(Cl)cc1`, the outcome in [1], in assay [3], in assay [4], in [17], in assay [6] and in assay [7] was inactive. Besides, the call in assay [9] was inactive. Further, the AC50 in [3] is 23.5 µM (active); in assay [13], 4.88 µM (active); in assay [14], 2.61 µM (active); in assay [16] it was 5.53 µM (active); in [17], 24.5 µM (active); in [18], 10.5 µM (active). The AC50 was 4.95 µM (active) in [19] and 8.54 µM (active) in assay [6].

Turning to `CC(C)(O)C(=O)c1ccccc1`, the compound was classed as inactive in assay [1], in assay [11], in [3], in [12], in assay [4] and in assay [17]. In addition, the outcome in assay [20] and in assay [5] was inactive. Further, the AC50 in [7] was 30 µM (active).
